Active and inactive are the calls of the source.

The test has as its system XIP peptide (Xip251-270) binding. Put plainly: XIP fragment 251-270 binding compounds – biochemical, small-molecule microarray, fluorescence 635/667 nm, 0.1 µg/mL protein, primary screen (AID 1182). Particulars: fluorescent protein binding, 635 nm, higher = more signal, called active from +8 up or from −8 down.
For the compound `Cc1ccc(S[C@]2(C(=O)NCC(F)(F)F)CC(=O)N(Cc3ccccc3Cl)[C@@H]2c2ccc(CO)cc2I)cc1`, the composite z-score is 0.292 (inactive). Take `Cc1ccc(S[C@]2(C(=O)O)CC(=O)N(Cc3ccccc3)[C@@H]2c2ccc(CO)cc2I)cc1`: the composite z-score is 0.233 (inactive). Then `COC(=O)C1(C)C=C2C(=C(c3ccccc3)C(=O)C2C)CN1` (stereo unspecified), with -0.21 (inactive); and `CC(C)[Si]1(C(C)C)O[C@@H](c2ccccc2)c2cc(C3CC3)nc(-c3ccccc3)c21`, with -0.431 (inactive). In the case of `CN1C(=O)C2C=CC(C(O)C(c3ccccc3)c3ccccc3)N(NC(=O)OC(C)(C)C)C2C1=O` (stereo unspecified), the composite z-score was 3.1 (inactive). Take `COC(=O)[C@@H]1N=C(c2ccc(OCCCO)cc2)O[C@@H]1c1ccccc1N=[N+]=[N-]`: the composite z-score is 0.82 (inactive). The result for `C=C(/C(=C/C[C@H](OC(C)=O)c1ccc(OCCO)cc1)c1cnc2ccccc2c1)C(C)C` reads -0.18 (inactive); that for `COCCCNC(=O)[C@@]1(CCS(=O)(=O)c2ccccc2)N=C(c2ccc(OCCCO)cc2)O[C@H]1c1ccccc1`, 1.3 (inactive). Then `CC(C)NC(=O)[C@@]1(c2ccc([N+](=O)[O-])cc2)CC(=O)N(CC23CC4CC(CC(C4)C2)C3)[C@@H]1c1ccc(CO)cc1I`, with 0.805 (inactive).

As to `CCCCCN1CC=CC23O[C@@H]4C=CCOC(=O)[C@@H]4[C@H]2C(=O)N(C(CO)C(C)C)[C@@H]3C1=O` (stereo partly specified), the composite z-score was 0.824 (inactive). Then `COc1ccc([Si](C)(C)[C@@H]2[C@@H](CCO)O[C@]3(C(=O)N(Cc4ccc(NC(C)=O)cc4)c4ccccc43)[C@H]2C)cc1`, with 0.935 (inactive); and `O[C@@H](Cc1ccccc1)[C@H]1C2C=CCCC(c3ccccc3)=C2CN1Cc1cccc(Cl)c1` (stereo partly specified), with -0.241 (inactive); and `CN1C(=O)[C@@]2(CCC(=O)OC(C)(C)C)N=C(c3ccc(OCCCO)cc3)O[C@H]2c2ccccc21`, with 0.0792 (inactive). Then `O=C1NC(=O)C2C1C=CC(C(O)Cc1ccccc1)N2Nc1ccccn1` (stereo unspecified), with -0.0757 (inactive). The result for `CO[C@H]1O[C@H](CO)[C@@H](OC(=O)Nc2ccc3c(c2)OCO3)[C@H](OC(=O)Nc2ccccc2-c2ccccc2)[C@@H]1OC(=O)Nc1ccccc1-c1ccccc1` reads 1.03 (inactive); that for `CC(C)c1ccc(NN2C(C(O)c3ccc4c(c3)OCO4)C=CC3C(=O)N(c4ccccc4)C(=O)C32)cc1` (stereo unspecified), 0.803 (inactive). Consider `COC(=O)[C@H]1COC(c2ccc(OCCCO)cc2)=N1`, for which the composite z-score is 0.239 (inactive). For `C[N+](C)(C)CCCCCCNC(=O)[C@@H]1C[C@@H]2C(=O)N3CCC[C@H]3C(=O)N2[C@@H]1c1cccc(OCCO)c1`, the composite z-score is -0.113 (inactive). The result for `CS(=O)(=O)CCOC(=O)C1=CC(CCCO)=CC(c2cccs2)N(Cc2cccc(OC(F)(F)F)c2)C=C1C(=O)OCCS(C)(=O)=O` (stereo unspecified) reads 1.17 (inactive).

For `C=CCN1C(=O)[C@]2(O[C@H](CCn3cc(CCO)nn3)[C@@H]([Si](C)(C)c3ccc(OC)cc3)[C@@H]2C)c2cc(N3CCOC3=O)ccc21`, the composite z-score is 0.0616 (inactive). For `CC(C)NC(=O)[C@@]1(C)c2ccccc2C(=O)N(Cc2cc(F)cc(C(F)(F)F)c2)[C@H]1c1ccc(CO)cc1`, the composite z-score was 1.06 (inactive). Then `CO[C@H]1O[C@H](CO)[C@@H](OC(=O)Nc2ccc(C#N)cc2)[C@H](OC(=O)c2cc3ccccc3[nH]2)[C@H]1OC(=O)c1cc2ccccc2[nH]1`, with 2.37 (inactive). Regarding `COc1ccc([Si](C)(C)[C@@H]2[C@@H](CC(=O)N3CCC[C@H]3CO)O[C@]3(C(=O)N(Cc4cccc(N5CCC5=O)c4)c4ccccc43)[C@H]2C)cc1`, the composite z-score is 1.07 (inactive).

Consider `CCCNC(=O)[C@@H]1c2ccccc2C(=O)N(Cc2ccccc2Cl)[C@H]1c1ccc(CO)cc1`, for which the composite z-score is -0.101 (inactive). On to `C=C(/C(=C/C[C@@H](OC(=O)c1ccncc1)c1ccc(OCCO)cc1)c1cnc2ccccc2c1)C(C)C`, for which the composite z-score was -0.214 (inactive).

With `O=C1C[C@]2(c3ccc([N+](=O)[O-])cc3)C(=O)N(CCN3CCOCC3)c3cc(CO)ccc3[C@H]2N1CC12CC3CC(CC(C3)C1)C2`, the composite z-score is 0.288 (inactive). Then `CN(C)CCCNC(=O)[C@@H]1c2ccccc2C(=O)N(Cc2cc(F)cc(C(F)(F)F)c2)[C@H]1c1ccc(CO)cc1`, with 0.782 (inactive). Then `CN(C)CCCNC(=O)[C@@H]1c2ccccc2C(=O)N(Cc2ccccc2)[C@H]1c1ccc(CO)cc1`, with 0.0257 (inactive); and `CN1C(=O)C2C=CC(C(O)c3ccc(Br)cc3)N(N(c3ccccc3)c3ccccc3)C2C1=O` (stereo unspecified), with 0.654 (inactive); and `COc1ccc(CCNC(=O)[C@@H]2c3ccccc3C(=O)N(c3ccc(C)cn3)[C@H]2c2ccc(CO)cc2)cc1`, with -1.02 (inactive). Take `CCOC(=O)C1=CCC(c2cc3ccccc3[nH]2)NC1` (stereo unspecified): the composite z-score is -0.0143 (inactive).

As for `CC(C)N1CC=CC23O[C@@H]4C=CCCOC(=O)C4[C@H]2C(=O)N(CCCCCCO)[C@@H]3C1=O` (stereo partly specified), the composite z-score is -0.543 (inactive). Then `[N-]=[N+]=NCc1ccccc1[C@@H]1OC(c2ccc(OCCCO)cc2)=N[C@]1(Cc1ccccc1)C(=O)N1CCOCC1`, with 0.713 (inactive); and `COCCOC(=O)N1C(=O)[C@@]2(c3cc(C#CC4(O)CCCCCC4)ccc31)[C@H](c1ccc(OCCO)cc1)N1[C@H](c3ccccc3)[C@H](c3ccccc3)OC(=O)[C@H]1[C@@H]2C(=O)NC[C@H](O)c1ccccc1`, with 0.437 (inactive); and `CCCNC(=O)[C@@H]1c2ccccc2C(=O)N(c2ccc(C)cn2)[C@H]1c1ccc(CO)cc1`, with -0.239 (inactive). Then `COC(=O)c1c(CC[C@@H](CO)NC(=O)N[C@H](Cc2ccccc2)Cn2cc(-c3ccccc3N)nn2)oc(C(C)=O)c1C(=O)OC`, with 0.0074 (inactive).

The values are drawn from PubChem BioAssay.
